By AC50 is commonly meant the midpoint of the concentration-response curve, whichever way the signal moves.

Seven compounds from PubChem BioAssay (EPA / NIEHS) can be followed below.

Experiment [1] in a line: ATG_M_06_CIS: Attagene CIS-FACTORIAL HepG2 Assay for M06 Transcription Factor (Internal Marker) (AID 2282950). As to conditions: HepG2 Attagene CIS-FACTORIAL M06 internal marker reporter; actives raise or lower the signal. A digest of the protocol:
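Fluorescence-labelled RT-PCR products from cis-promoter reporter units, cut with HpaI and resolved by capillary electrophoresis, give the signal. Cells are human HepG2, dosed for 24 h. Serves as background control, fitted relative to DMSO.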

The target of experiment [2] is Hypoxia-inducible factor 1-alpha (Homo sapiens) (UniProt Q16665). Put plainly: ATG_HIF1a_CIS: Attagene CIS-FACTORIAL HepG2 Assay for human Hypoxia Inducible Factor 1 (HIF1A) (AID 2282951). The conditions noted are these: HepG2 Attagene cis-factorial HIF1a reporter transcription; actives raise or lower the signal. The method in brief: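 RT-PCR/capillary electrophoresis fluorescence readout of reporter transcripts from endogenous-TF-driven cis elements in transfected HepG2 cells, 24 h exposure; activity fitted in both directions against DMSO controls.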
Hypoxia-inducible factor 1-alpha (Homo sapiens), sequence (Q16665 whole entry, looked up): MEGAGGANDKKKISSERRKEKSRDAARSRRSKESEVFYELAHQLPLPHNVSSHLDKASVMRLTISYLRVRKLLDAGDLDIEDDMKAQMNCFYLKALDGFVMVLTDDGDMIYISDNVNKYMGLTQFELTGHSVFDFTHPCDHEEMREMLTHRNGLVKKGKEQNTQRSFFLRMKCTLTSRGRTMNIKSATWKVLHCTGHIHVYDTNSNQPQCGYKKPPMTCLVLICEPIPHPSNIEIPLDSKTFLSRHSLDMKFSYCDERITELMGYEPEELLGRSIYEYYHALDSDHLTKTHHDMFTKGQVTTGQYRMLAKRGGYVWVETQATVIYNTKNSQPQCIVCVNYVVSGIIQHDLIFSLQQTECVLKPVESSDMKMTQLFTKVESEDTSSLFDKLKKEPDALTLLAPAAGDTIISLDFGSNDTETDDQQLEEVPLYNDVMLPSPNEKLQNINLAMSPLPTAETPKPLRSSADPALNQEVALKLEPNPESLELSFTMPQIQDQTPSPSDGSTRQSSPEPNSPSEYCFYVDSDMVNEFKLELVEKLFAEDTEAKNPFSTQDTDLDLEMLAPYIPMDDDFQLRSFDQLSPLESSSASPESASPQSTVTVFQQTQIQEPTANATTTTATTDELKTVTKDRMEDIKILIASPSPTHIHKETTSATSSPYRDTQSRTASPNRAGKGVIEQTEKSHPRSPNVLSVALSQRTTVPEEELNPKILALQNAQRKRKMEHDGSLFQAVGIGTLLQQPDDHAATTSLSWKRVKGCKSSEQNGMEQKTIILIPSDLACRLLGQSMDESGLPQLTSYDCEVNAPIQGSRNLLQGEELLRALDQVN

For experiment [3], the target named is Hepatocyte nuclear factor 6 (Homo sapiens) (UniProt Q9UBC0). Put plainly: ATG_HNF6_CIS: Attagene CIS-FACTORIAL HepG2 Assay for human Hepatocyte Nuclear Factor 6 (HNF6) (AID 2282952). As to conditions: HepG2 Attagene cis-factorial HNF6 reporter transcription; actives raise or lower the signal. The method in brief:
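HepG2 cells transiently transfected with cis-element-driven multiple reporter transcription units, dosed 24 h; reporter mRNA quantified by RT-PCR, FAM primer extension, HpaI digestion and capillary electrophoresis; bidirectional fit versus DMSO baseline.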

Experiment [4] can be described thus: ATG_MRE_CIS: Attagene CIS-FACTORIAL HepG2 Assay for human Metal Responsive Element (MRE) (AID 2282954). As to conditions: HepG2 MRE cis-reporter transcription, Attagene multiplex; actives raise or lower the signal. A digest of the protocol: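 After a 24 h chemical exposure, transiently transfected HepG2 cells yield RNA whose reporter sequences are amplified, FAM-labelled and sized by capillary electrophoresis. Curves are fitted bidirectionally relative to DMSO.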

The nature of experiment [5]: ATG_PBREM_CIS: Attagene CIS-FACTORIAL HepG2 Assay for human Phenobarbital-responsive Enhancer Module (PBREM) (AID 2282955). As to conditions: HepG2 PBREM cis-reporter, Attagene multiplexed transcription; actives raise or lower the signal. The method in brief:
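Reporter mRNA read by RT-PCR, 6-FAM primer extension, HpaI digestion and capillary electrophoresis. Transfected HepG2 cells, 24 h compound exposure. Gain or loss of signal fitted bidirectionally relative to DMSO baseline.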

Experiment [6] concerns the target Paired box protein Pax-6 (Homo sapiens) (UniProt P26367). Put plainly: ATG_Pax6_CIS: Attagene CIS-FACTORIAL HepG2 Assay for human Paired Box 6 (PAX6) (AID 2282956). As to conditions: HepG2 CIS-FACTORIAL PAX6 reporter transcription, RNA readout; actives raise or lower the signal. The method in brief: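 Transient MRTU transfection of HepG2 → compound exposure 24 h → TriZol RNA, oligo(dT) RT → PCR, 6-FAM primer extension, HpaI cut → capillary electrophoresis; activity fitted both directions against DMSO.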

Experiment [7] is described as follows: ATG_PXRE_CIS: Attagene CIS-FACTORIAL HepG2 Assay for human Pregnane X Receptor Element (PXRE) (AID 2282957). The conditions noted are these: HepG2 Attagene CIS-FACTORIAL PXRE reporter, mRNA; actives raise or lower the signal. The method in brief:
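HepG2 cells transiently transfected with cis-regulated multiple reporter transcription units; endogenous factor activity measured as reporter mRNA 24 h after dosing. RT-PCR, fluorescent primer extension, HpaI digestion, capillary electrophoresis; bidirectional fit versus DMSO baseline.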

The nature of experiment [8]: ATG_PPRE_CIS: Attagene CIS-FACTORIAL HepG2 Assay for human Peroxisome Proliferator-activated Response Element (PPRE) (AID 2282958). The conditions noted are these: HepG2 PPRE cis-element reporter, Attagene transcription factor profiling; actives raise or lower the signal. The method in brief: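 Read-out: fluorescent reporter mRNA fragments resolved by capillary electrophoresis after RT-PCR. HepG2 cells carried transiently transfected PPRE-driven cis reporter constructs and were dosed for 24 h; gain or loss of signal fitted relative to DMSO.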

Experiment [9] is described as follows: ATG_RORE_CIS: Attagene CIS-FACTORIAL HepG2 Assay for human RAR-related Orphan Receptor Element (RORE) (AID 2282959). The conditions noted are these: HepG2 Attagene cis-factorial RORE reporter, mRNA; actives raise or lower the signal. The method in brief:
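Readout: fluorescent reporter mRNA by RT-PCR plus capillary electrophoresis, 24 h after dosing transfected HepG2 cells. Endogenous transcription factor activity on a cis promoter element is measured. Gain or loss of signal fitted against DMSO.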

Experiment [10] addresses Transcription factor Sp1 (Homo sapiens) (UniProt P08047). Put plainly: ATG_Sp1_CIS: Attagene CIS-FACTORIAL HepG2 Assay for human Specificity Protein 1 (Sp1) (AID 2282961). As to conditions: HepG2 Sp1 cis-reporter transcription, actives raise or lower the signal. The method in brief: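 Read-out: fluorescence of 6-FAM-labeled, HpaI-digested RT-PCR products separated by capillary electrophoresis. HepG2 cells carried transfected cis-element reporter units and were exposed to chemicals for 24 h; gain or loss of signal fitted relative to DMSO.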

Experiment [11] in a line: ATG_SREBP_CIS: Attagene CIS-FACTORIAL HepG2 Assay for human Sterol Regulatory Element Binding (SREBP) (AID 2282962). The conditions noted are these: HepG2 Attagene cis-factorial SREBP reporter, mRNA; actives raise or lower the signal. A digest of the protocol: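 Transfected HepG2 (cis-regulated reporter library, endogenous TFs) → compound 24 h → total RNA → oligo(dT) RT → reporter-specific PCR → FAM primer extension, HpaI cut → CE fluorescence. Fit bidirectional vs DMSO.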

Experiment [12] addresses Signal transducer and activator of transcription 3 (Homo sapiens) (UniProt P40763). Put plainly: ATG_STAT3_CIS: Attagene CIS-FACTORIAL HepG2 Assay for human Signal Transducer and Activator of Transcription 3 (STAT3) (AID 2282963). The conditions noted are these: HepG2, Attagene cis-factorial STAT3 reporter transcription; actives raise or lower the signal. The method in brief: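 After a 24 h compound incubation, total RNA from MRTU-transfected HepG2 cells was converted to cDNA and reporter sequences PCR-amplified, labelled and profiled by capillary electrophoresis. Gain and loss of signal were referenced to DMSO.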

The nature of experiment [13]: ATG_TA_CIS: Attagene CIS-FACTORIAL HepG2 Assay for human TA Basal Promoter (AID 2282964). As to conditions: HepG2 Attagene CIS-factorial TA basal promoter reporter; actives raise or lower the signal. A digest of the protocol: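 Multiplexed mRNA reporter assay, HepG2, 24 h. Reporter cDNA amplified, 6-FAM primer-extended, HpaI-cut, CE-sized; DMSO = negative control and baseline.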

A short description of experiment [14]: ATG_TCF_b_cat_CIS: Attagene CIS-FACTORIAL HepG2 Assay for human T-Cell-Factor with beta-catenin (TCF/b-cat) (AID 2282965). The conditions noted are these: HepG2 TCF/beta-catenin cis-reporter transcription, actives raise or lower the signal. The method in brief:
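Measured: reporter mRNA in HepG2 transiently transfected with cis-promoter reporter units, 24 h after chemical addition. Fitting was bidirectional, DMSO as negative control.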

Experiment [15] is described as follows: ATG_TAL_CIS: Attagene CIS-FACTORIAL HepG2 Assay for human TAL Basal Promoter (AID 2282966).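 Note: background control endpoint measuring basal TAL promoter reporter mRNA not a specific factor.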 As to conditions: HepG2 Attagene cis-factorial TAL promoter reporter; actives raise or lower the signal. A digest of the protocol: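 HepG2 cells were transiently transfected with promoter-driven multiplexed reporter units and dosed for 24 h. Reporter mRNA was measured by RT-PCR with capillary electrophoresis fluorescence; bidirectional fits used DMSO as baseline, serving as a background control.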

The nature of experiment [16]: ATG_VDRE_CIS: Attagene CIS-FACTORIAL HepG2 Assay for human Vitamin D Receptor Element (VDRE) (AID 2282968). The conditions noted are these: HepG2 VDRE cis-reporter transcription, actives raise or lower the signal. The method in brief: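 In transiently transfected HepG2 liver cells, gain or loss of reporter mRNA after 24 h exposure is scored relative to DMSO, using fluorescence detection by capillary electrophoresis of RT-PCR products.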

Experiment [17] has as its target Heat shock factor protein 1 (Homo sapiens) (UniProt Q00613). Put plainly: ATG_HSE_CIS: Attagene CIS-FACTORIAL HepG2 Assay for human Heat Shock Transcription Factor 1 (HSE) (AID 2282953). The conditions noted are these: HepG2 HSE cis-reporter, Attagene RNA transcription; actives raise or lower the signal. The method in brief: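 After a 24 h incubation with test chemical, transfected HepG2 cells were harvested for RNA; reporter transcripts were measured by RT-PCR and capillary electrophoresis. Values reflect gain or loss of signal relative to DMSO.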

A short description of experiment [18]: ATG_Sox_CIS: Attagene CIS-FACTORIAL HepG2 Assay for human SRY-box transcription factor (SOX) (AID 2282960). As to conditions: HepG2 Attagene cis-factorial SOX reporter, mRNA; actives raise or lower the signal. The method in brief:
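Read-out: fluorescent RT-PCR products of SOX1-linked reporter transcripts resolved by capillary electrophoresis, fitted bidirectionally against DMSO. Transiently transfected HepG2 cells, 24 h after chemical exposure, endogenous transcription factor activity.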

Experiment [19] is described as follows: ATG_TGFb_CIS: Attagene CIS-FACTORIAL HepG2 Assay for human Transforming Growth Factor (TGF) (AID 2282967). As to conditions: HepG2 Attagene CIS TGFb reporter, mRNA transcription; actives raise or lower the signal. A digest of the protocol: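 Transcript-level reporter readout: HepG2 transfectants, 24 h exposure, RNA to cDNA, reporter-specific PCR, fluorescent primer extension, capillary sizing against ROX standards. Gain- or loss-of-signal relative to DMSO.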

Active and inactive are the calls of the source. Rule for the calls: active = hit-call score of the fitted dose curve at least 0.9, where 1 is the maximum; inactive = score below 0.9.

Signal transducer and activator of transcription 3 (Homo sapiens), sequence (P40763 whole entry, looked up): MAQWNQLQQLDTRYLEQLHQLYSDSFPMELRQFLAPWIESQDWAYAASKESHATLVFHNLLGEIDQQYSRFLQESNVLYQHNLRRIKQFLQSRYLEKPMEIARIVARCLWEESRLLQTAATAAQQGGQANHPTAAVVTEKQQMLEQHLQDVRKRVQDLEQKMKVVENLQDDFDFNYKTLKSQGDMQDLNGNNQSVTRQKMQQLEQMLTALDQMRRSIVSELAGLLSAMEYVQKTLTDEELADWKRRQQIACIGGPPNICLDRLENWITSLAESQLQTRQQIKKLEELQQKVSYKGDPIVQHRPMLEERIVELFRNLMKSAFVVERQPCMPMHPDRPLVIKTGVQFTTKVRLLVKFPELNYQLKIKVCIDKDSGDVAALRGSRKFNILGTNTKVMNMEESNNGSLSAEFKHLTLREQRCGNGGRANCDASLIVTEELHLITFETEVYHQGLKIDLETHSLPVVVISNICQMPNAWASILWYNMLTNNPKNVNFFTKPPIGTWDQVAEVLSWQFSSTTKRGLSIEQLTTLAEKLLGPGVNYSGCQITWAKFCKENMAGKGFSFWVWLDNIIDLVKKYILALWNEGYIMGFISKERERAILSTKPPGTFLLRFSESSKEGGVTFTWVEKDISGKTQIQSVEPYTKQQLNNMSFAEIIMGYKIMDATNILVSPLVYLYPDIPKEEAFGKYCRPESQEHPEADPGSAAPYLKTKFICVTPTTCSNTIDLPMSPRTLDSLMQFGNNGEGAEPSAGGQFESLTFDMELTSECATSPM
Hepatocyte nuclear factor 6 (Homo sapiens), sequence (Q9UBC0 whole entry, looked up): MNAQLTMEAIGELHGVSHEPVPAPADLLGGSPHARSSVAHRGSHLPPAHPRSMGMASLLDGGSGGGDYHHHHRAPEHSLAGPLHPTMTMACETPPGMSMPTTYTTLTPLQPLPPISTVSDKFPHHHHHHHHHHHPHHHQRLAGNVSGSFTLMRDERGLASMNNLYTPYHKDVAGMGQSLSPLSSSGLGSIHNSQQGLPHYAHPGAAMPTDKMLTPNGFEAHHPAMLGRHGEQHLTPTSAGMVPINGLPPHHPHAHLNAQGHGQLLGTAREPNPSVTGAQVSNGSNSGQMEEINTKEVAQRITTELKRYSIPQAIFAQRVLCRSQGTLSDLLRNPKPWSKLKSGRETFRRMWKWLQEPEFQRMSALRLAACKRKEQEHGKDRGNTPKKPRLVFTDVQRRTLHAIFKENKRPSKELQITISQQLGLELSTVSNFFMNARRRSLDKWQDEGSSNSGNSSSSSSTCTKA
Paired box protein Pax-6 (Homo sapiens), sequence (P26367 whole entry, looked up): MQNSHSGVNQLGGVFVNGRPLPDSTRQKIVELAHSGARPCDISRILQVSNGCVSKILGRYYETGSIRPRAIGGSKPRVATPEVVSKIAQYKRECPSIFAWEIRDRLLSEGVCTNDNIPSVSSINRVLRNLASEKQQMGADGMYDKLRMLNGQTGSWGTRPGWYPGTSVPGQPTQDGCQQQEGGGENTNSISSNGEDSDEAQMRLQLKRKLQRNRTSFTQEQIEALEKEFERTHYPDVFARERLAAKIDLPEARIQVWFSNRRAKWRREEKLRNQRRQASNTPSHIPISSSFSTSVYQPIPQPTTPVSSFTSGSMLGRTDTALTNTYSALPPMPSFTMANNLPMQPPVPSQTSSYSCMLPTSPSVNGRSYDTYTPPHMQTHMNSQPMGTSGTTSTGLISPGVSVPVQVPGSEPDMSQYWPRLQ
Transcription factor Sp1 (Homo sapiens), sequence (P08047 whole entry, looked up): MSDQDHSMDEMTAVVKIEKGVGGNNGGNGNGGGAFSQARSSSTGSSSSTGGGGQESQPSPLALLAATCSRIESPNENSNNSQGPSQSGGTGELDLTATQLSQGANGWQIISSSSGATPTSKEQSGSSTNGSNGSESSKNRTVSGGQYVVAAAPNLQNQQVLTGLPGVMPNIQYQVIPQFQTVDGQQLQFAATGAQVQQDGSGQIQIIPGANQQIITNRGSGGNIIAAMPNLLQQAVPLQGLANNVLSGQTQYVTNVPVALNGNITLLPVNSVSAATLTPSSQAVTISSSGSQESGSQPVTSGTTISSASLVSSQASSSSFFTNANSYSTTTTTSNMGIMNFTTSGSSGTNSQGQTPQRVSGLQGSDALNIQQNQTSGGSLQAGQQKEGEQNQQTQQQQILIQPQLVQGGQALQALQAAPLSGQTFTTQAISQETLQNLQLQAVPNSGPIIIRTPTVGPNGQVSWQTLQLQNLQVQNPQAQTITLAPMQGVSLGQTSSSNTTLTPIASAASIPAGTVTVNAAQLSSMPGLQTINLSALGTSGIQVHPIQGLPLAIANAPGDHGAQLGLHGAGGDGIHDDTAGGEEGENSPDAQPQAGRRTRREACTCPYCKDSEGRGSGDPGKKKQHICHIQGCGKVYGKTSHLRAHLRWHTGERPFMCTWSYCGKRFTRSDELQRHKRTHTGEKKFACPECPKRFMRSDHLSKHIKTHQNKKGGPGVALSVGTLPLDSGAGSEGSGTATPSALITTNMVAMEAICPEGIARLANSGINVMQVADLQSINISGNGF
Heat shock factor protein 1 (Homo sapiens), sequence (Q00613 whole entry, looked up): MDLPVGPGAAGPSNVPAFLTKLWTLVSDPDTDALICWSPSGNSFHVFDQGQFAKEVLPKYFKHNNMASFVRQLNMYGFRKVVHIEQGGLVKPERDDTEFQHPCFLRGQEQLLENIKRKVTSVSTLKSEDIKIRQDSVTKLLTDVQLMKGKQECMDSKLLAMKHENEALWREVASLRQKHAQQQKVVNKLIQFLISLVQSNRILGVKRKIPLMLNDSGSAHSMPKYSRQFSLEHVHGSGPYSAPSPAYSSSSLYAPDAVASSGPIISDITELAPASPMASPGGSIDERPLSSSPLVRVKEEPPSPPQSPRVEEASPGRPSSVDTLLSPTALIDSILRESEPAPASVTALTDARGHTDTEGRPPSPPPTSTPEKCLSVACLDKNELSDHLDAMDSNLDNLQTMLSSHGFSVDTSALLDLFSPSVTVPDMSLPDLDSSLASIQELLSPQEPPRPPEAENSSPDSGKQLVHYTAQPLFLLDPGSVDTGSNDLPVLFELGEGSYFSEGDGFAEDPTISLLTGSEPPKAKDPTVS

As for `Cc1ccccc1OP(=O)(Oc1ccccc1C)Oc1ccccc1C`, the outcome in [1], in [2], in experiment [3], in experiment [5], in experiment [6] and in [8] was inactive. For the same compound, the compound was called inactive in [9], in [11], in experiment [12], in [13], in [14] and in experiment [15]. The AC50 was 10.8 µM (active) in experiment [4], 0.0902 µM (active) in [7], 71.8 µM (active) in [10] and 0.533 µM (active) in experiment [16].
In the case of `FC(F)OCC(F)(F)C(F)(F)F`, the result in experiment [1], in experiment [2], in [3], in experiment [17], in experiment [4] and in [5] was inactive. For the same compound, the outcome in [6], in [7], in [8], in experiment [9], in experiment [18] and in experiment [10] was inactive. For the same compound, the result in [11], in experiment [12], in experiment [13], in experiment [14], in [15] and in [16] was inactive.
For `OCCCCO`, the call in [1], in [2], in experiment [3], in [17], in [4] and in experiment [5] was inactive. Further, the result in experiment [6], in experiment [8], in experiment [9], in experiment [18], in [10] and in experiment [12] was inactive. For the same compound, the outcome in experiment [13], in experiment [14], in experiment [15], in experiment [19] and in experiment [16] was inactive. The AC50 in experiment [7] was 59 µM (active).
With `O=C(O)COc1cc(Cl)c(Cl)cc1Cl`, the outcome in experiment [2], in [3], in experiment [17], in [4], in [7] and in experiment [9] was inactive. Also, the call in experiment [18], in [10], in experiment [12], in [13], in experiment [14] and in [15] was inactive. The result in experiment [19] and in experiment [16] was inactive. In addition, in [8], the AC50 is 33.5 µM (active).
Take `CN(CCCC(O)c1cccnc1)N=O` (configuration not stated): the result in experiment [1], in experiment [2], in experiment [3], in experiment [17], in [4] and in experiment [6] was inactive. The compound was called inactive in experiment [7], in experiment [8], in [9], in [18], in experiment [10] and in [11]. The call in experiment [12], in experiment [13], in [14], in [15], in [19] and in experiment [16] was inactive.
As for `Oc1ccc(Cc2ccc(O)cc2)cc1`, the outcome in experiment [2], in experiment [3], in [4], in experiment [5], in [6] and in experiment [9] was inactive. The result in experiment [10], in experiment [11], in experiment [12], in [13], in experiment [15] and in experiment [19] was inactive. Further, the figures for the half-maximal activity concentration (AC50) in experiment [7] and in experiment [8] were 61.6 µM (active) and 38.8 µM (active), respectively.
On to `Nc1ccc(Br)cc1`, for which the outcome in experiment [1], in experiment [2], in experiment [3], in experiment [17], in [4] and in experiment [5] was inactive. The compound was classed as inactive in [6], in experiment [7], in experiment [8], in [9], in [18] and in experiment [10]. The outcome in experiment [11], in experiment [12], in experiment [13], in experiment [14], in experiment [15] and in [19] was inactive.
